# Compounds with a hit are over-represented: about 3.7% of the library has one in this group of screens.
# tim23-1 inh – tim23-1 yeast growth inhibition; S. cerevisiae tim23-1 growth, BacTiter-Glo luminescence, 24 h; hit rate 1.3% among 330,000; inhibition, % at 20 µM; AID 463212;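 active = growth inhibition of the mutant yeast at or above 50%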;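 also: temperature-sensitive mutant grown at 25 °C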
# tim10-1 inh – inhibits growth of tim10-1 mutant yeast; inhibition, % at 20 µM; S. cerevisiae tim10-1 ts strain growth, BacTiter-Glo, 24 h; hit rate 2.2% among 330,000;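 active = inhibition of at least 40%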;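 also: mutant grown at 25 °C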
# PfHsp90 set2 – inhibits growth of yeast expressing Plasmodium falciparum Hsp90; inhibition, % at 9.4 µM; hit rate 0.32% among 310,000; AID 504621; S. cerevisiae expressing PfHsp90, BacTiter-Glo ATP, 48 h; yeast lacking PDR1 and PDR3 efflux regulators;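 active = every replicate shows inhibition above about 80%, whatever the replicate mean, limit read from the data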
# TIM10 inh – inhibits growth of TIM10 yeast strain; S. cerevisiae TIM10 strain growth, BacTiter-Glo luminescence, 24 h; inhibition, % at 10 µM; hit rate 1.4% among 330,000;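 active = inhibition of 40% or more at the single tested concentration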;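 also: wild-type TIM10 isogenic control strain grown at permissive 25 °C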
# NLRP3 yeast inh – inhibitors of NALP3 inflammasome in yeast. Yeast reconstituted NLRP3/ASC/caspase-1, beta-gal luminescence, 24 h. inhibition, % at 10 µM. hit rate 0.39% among 330,000. AID 2825;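 active = inhibition of 50% or more; inactive = inhibition below 50%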
# NALP3 confirm – NALP3 inhibition confirmation in yeast; shares compounds with NLRP3 yeast inh; yeast expressing human NALP3, luminescence; inhibition, % at 10 µM; hit rate 81% among 1,300; AID 435006; in the data active = inhibition above about 48%
# Casp1 ASC ctr – caspase-1-ASC yeast counter-screen hit. shares compounds with NLRP3 yeast inh. yeast expressing Caspase-1-ASC, luminescence counter screen. inhibition, % at 10 µM. hit rate 66% among 1,000. AID 488784
# NALP3 yeast rt – retest-confirmed inhibitor of NALP3 in yeast; shares compounds with NLRP3 yeast inh; yeast expressing human NALP3, luminescence read-out; inhibition, % at 10 µM; hit rate 53% among 1,000; AID 488794
# Hits are given with their value; 0 = inactive; - = not tested or not shown; + = active, no number. Rule as the data show it, unless noted: active = inhibition above about 50%; inactive = the rest.
SMILES,tim23-1 inh,tim10-1 inh,PfHsp90 set2,TIM10 inh,NLRP3 yeast inh,others
COC(=O)c1ccccc1S(=O)(=O)N1CCC(C(=O)OC(C)C(=O)N(C)Cc2ccccc2)CC1 (stereo not given),-,-,0,-,-,
C/C=C/c1ccc(OCC(=O)NCc2ccccc2OC)c(OC)c1,0,0,0,0,50,NALP3 confirm=0
CCc1ccc(NC2=CC(=O)CC(C)(C)C2)cc1,0,0,0,0,0,
CC(=O)N1CCN(c2ccc(OC[C@H]3CO[C@](Cn4ccnc4)(c4ccc(Cl)cc4Cl)O3)cc2)CC1,0,0,104.4,0,0,
Cc1ccc(C)c(-n2nnnc2Sc2nnnn2-c2ccccc2)c1,0,0,0,0,58,NALP3 confirm=74;Casp1 ASC ctr=73;NALP3 yeast rt=62
CC(C)(C)[C@H]1C=C(C(=O)Nc2ccccc2)O[C@@H](OCc2ccc(CO)cc2)C1,0,0,0,0,53,NALP3 confirm=59;Casp1 ASC ctr=61;NALP3 yeast rt=53
CCC(C)n1c(-c2cccc(S(=O)(=O)N3CCOCC3)c2)n[nH]c1=S (stereo not given),0,0,-,0,0,
Cn1c(=O)c2c(nc(SCC(=O)NCC3CCCO3)n2Cc2ccc(F)cc2)n(C)c1=O (stereo not given),0,0,0,0,0,
COc1ccc(CCN(C)C(=O)c2cnc(C)cn2)cc1OC,0,0,0,0,0,
c1ccc2c(c1)CCN(c1nc3cc4c(cc3s1)OCO4)C2,0,0,-,0,56,NALP3 confirm=52;Casp1 ASC ctr=0;NALP3 yeast rt=0
CCN(CC)c1ccc2nc3ccccc3[n+](CC)c2c1,0,0,0,0,67,NALP3 confirm=73;Casp1 ASC ctr=0;NALP3 yeast rt=57
CCN(CC)C(=S)SCC(=O)c1ccc(Br)cc1,0,0,0,0,55,NALP3 confirm=64
Cc1cc(Cl)ccc1NC(=O)CCC(=O)N/N=C/c1cc([N+](=O)[O-])ccc1O,0,0,0,0,0,
O=S(=O)(c1cccc(-c2cn3ccccc3n2)c1)N1CCCCC1,0,0,0,0,0,
O=C1/C(=C/c2ccc(N3CCOCC3)o2)SC(=Nc2ccccc2)N1CCc1c[nH]c2ccccc12,0,0,142,0,68,NALP3 confirm=77
CCN1C(=O)C(O)(CC(=O)/C=C/C=C/c2ccccc2)c2ccccc21 (stereo not given),0,0,-,0,0,
COC(=O)c1ccc(Oc2ccc(S(=O)(=O)N3CCCCC3)cc2N)cc1,0,0,0,0,88,NALP3 confirm=94;Casp1 ASC ctr=93;NALP3 yeast rt=88
Oc1ccccc1-c1cc(-c2ccccc2)no1,0,0,0,0,55,NALP3 confirm=60;Casp1 ASC ctr=59;NALP3 yeast rt=56
O=C(CCSc1nnc(-c2ccncc2)o1)Nc1ccc(Cl)cc1,0,0,96.4,0,0,
CCN(CC)CCc1nc(-c2ccccc2)no1,0,0,0,0,0,
S=C1SCN(Cc2cccnc2)CN1Cc1cccnc1,0,0,85,0,57,NALP3 confirm=58;Casp1 ASC ctr=0;NALP3 yeast rt=0
COC(=O)CNc1cc(S(=O)(=O)N2CCCCC2)ccc1Oc1ccc(C(=O)OC)cc1,0,0,0,0,66,NALP3 confirm=70;Casp1 ASC ctr=0;NALP3 yeast rt=0
COc1ccc(SC[C@H](Cc2ccccc2)N2CC[C@@H](NC(=O)OCc3ccccc3)CCC2=O)cc1,0,0,0,0,0,
COc1ccc2nc(N3C(=O)CNC3=S)sc2c1,0,0,0,0,67,NALP3 confirm=0
O=S(=O)(c1ccc(Br)s1)N1CCN(c2ccc(F)cc2)CC1,0,0,0,0,55,NALP3 confirm=65;Casp1 ASC ctr=0;NALP3 yeast rt=0
SMILES,tim23-1 inh,tim10-1 inh,PfHsp90 set2,TIM10 inh,NLRP3 yeast inh,others
COCCCN(C(=S)Nc1ccc(C)cc1Cl)C(C)c1ccncc1 (stereo not given),0,0,0,0,0,
Cc1ccccc1-n1nc(C(=O)c2cccs2)cc(-c2nc3ccccc3[nH]2)c1=N,0,0,-,0,0,
CCc1ccc(C(=O)NNc2cc(Cl)ccc2Cl)cc1,0,0,0,0,65,NALP3 confirm=66;Casp1 ASC ctr=61;NALP3 yeast rt=60
Cc1cc(N2CCCC2)ccc1/C=C1\NC(=S)N(C)C1=O,0,0,0,0,51,NALP3 confirm=50;Casp1 ASC ctr=50;NALP3 yeast rt=0
CCOC(=O)CC(=O)CSc1nc2c(cc1C#N)CCC2,0,0,0,0,0,
CC(C)NC(=O)c1c(O)c2ccccc2[nH]c1=O,0,0,0,0,54,NALP3 confirm=72;Casp1 ASC ctr=0;NALP3 yeast rt=53
O=C(Nc1ccccc1Cl)c1ccccc1,0,0,0,0,0,
CCOc1ccccc1NC(=O)Cc1coc2ccc(C)cc12,0,0,-,0,63,NALP3 confirm=76;Casp1 ASC ctr=65;NALP3 yeast rt=55
FC(F)Oc1ccc(NC(=S)NCc2ccccc2)cc1,0,0,0,0,0,
CC(C)(C)c1csc(NC(=O)C2COc3ccccc3O2)n1 (stereo not given),0,0,0,0,0,
O=C(Nc1ccc(Nc2ccccc2)cc1)c1ccc(F)cc1,0,0,0,0,62,NALP3 confirm=78;Casp1 ASC ctr=59;NALP3 yeast rt=53
O=C(Cc1ccc(NC(=O)C2CCCN(C(=O)C3CC3)C2)cc1)Nc1cccc(C(=O)N2CCCCC2)c1 (stereo not given),-,-,0,-,-,
COc1ccc(S(=O)(=O)N2CCCC2CNC(=O)C(=O)NCc2ccccn2)cc1 (stereo not given),0,0,-,0,0,
O=C(CS(=O)CC(=O)NC12CC3CC(CC(C3)C1)C2)Nc1ccc(F)cc1 (stereo not given),0,0,0,0,0,
CCC(C)(C(=O)NC1CCCC1)N(Cc1cccs1)C(C)=O (stereo not given),0,0,0,0,0,
COc1cccc(CNC(=O)C2CCN(S(=O)(=O)c3ccc4c(c3)CC(C)N4C(=O)C3CC3)CC2)c1 (stereo not given),0,0,0,0,0,
CCOc1cc(/C=N/Nc2cc(C)nc(-n3nc(C)cc3C)n2)ccc1O,0,0,0,0,77,NALP3 confirm=54;Casp1 ASC ctr=0;NALP3 yeast rt=0
CCc1cc(C(=O)Nc2ccccc2N2CCOCC2)sc1C,0,0,0,0,51,NALP3 confirm=53;Casp1 ASC ctr=0;NALP3 yeast rt=0
O=C1c2ccccc2C(=O)c2c1ccc(C(=O)N1CCCCC1)c2NCCO,0,0,0,0,0,
COc1ccc(NC(=O)c2cccs2)cc1,0,0,0,0,0,
CCOc1ccc(S(=O)(=O)NCCC(=O)NC(C)CCc2ccccc2)cc1 (stereo not given),0,0,0,0,0,
CCOc1ccccc1C(=O)Nc1ccccc1O,0,0,0,0,54,NALP3 confirm=57;Casp1 ASC ctr=56;NALP3 yeast rt=55
Cc1ccsc1/C=N\NC(=O)CC(=O)NCc1ccccc1,0,0,0,0,0,
O=C(Nc1cccc(C(=O)N2CCOCC2)c1)C1CCCC1,-,-,0,-,-,
COc1ccc(/C=C2/CCC(CN3CCOCC3)C2=O)cc1 (stereo not given),-,-,146.3,-,-,
CCOC(=O)c1ccccc1NC(=O)CN1C(=O)NC(C)(CCc2ccccc2)C1=O (stereo not given),0,0,0,0,0,
Cc1ccc(S(=O)(=O)CC(=O)Nc2nc(C(C)(C)C)cs2)cc1,0,0,0,0,51,NALP3 confirm=73;Casp1 ASC ctr=61;NALP3 yeast rt=0
CC(NC(=O)c1ccccc1F)C12CC3CC(CC(C3)C1)C2 (stereo not given),0,0,0,0,51,NALP3 confirm=60;Casp1 ASC ctr=53;NALP3 yeast rt=0
